Assay [1] can be described thus: compound effects on lung adenocarcinoma cell viability – A549, calcein-AM fluorescence, 48 h, basal, profiling panel (AID 1162). Note: test concentration not given here. As to conditions: higher = more signal.
Assay [2] in a line: compound effects on differentiated 3T3-L1 adipocyte viability – cell-based, 3T3-L1 adipocytes, calcein-AM fluorescence, 48 h, basal, profiling panel (AID 1163). Note: test concentration not given here. As to conditions: 3T3-L1 adipocytes viability, higher = more signal.
A short description of assay [3]: compound effects on hepatocellular carcinoma cell viability – HepG2, calcein-AM fluorescence, 48 h, basal, profiling panel (AID 1164). Note: test concentration not given here. As to conditions: higher = more signal.
A short description of assay [4]: compound effects on multiple myeloma cell viability – MM1S, calcein-AM fluorescence, 48 h, basal, profiling panel (AID 1165).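 Note: viability of MM1S multiple myeloma cells under basal unstimulated conditions; test concentration not given here.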 The following applies: higher = more signal.
The nature of assay [5]: calcein-AM signal in unstimulated myeloma cells – cell-based, calcein-AM fluorescence, 48 h, PK04 Diversity Set, profiling panel (AID 1166).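 Note: cells grown under basal conditions without added stimulus; test concentration not given here.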 The following applies: RPMI8226 myeloma viability, higher = more signal.
Assay [6] in a line: JC-1 mitochondrial signal, unstimulated HepG2 cells – cell-based, JC-1 fluorescence, 24 h, 100 nL compound, profiling panel (AID 1167). Note: test concentration not given here. As to conditions: HepG2 mitochondrial potential, higher = more signal.
Assay [7] in a line: JC-1 mitochondrial signal, unstimulated adipocytes – cell-based, JC-1 fluorescence, 3T3-L1 adipocytes, 24 h, 100 nL compound, profiling panel (AID 1168). Note: test concentration not given here. The following applies: JC-1 mitochondrial fluorescence, higher = more signal, called active from +8 up or from −8 down.
Assay [8] can be described thus: JC-1 mitochondrial signal, unstimulated myeloma cells – cell-based, JC-1 fluorescence, RPMI8226, 24 h, 100 nL compound, profiling panel (AID 1169). Note: test concentration not given here. The following applies: JC-1 mitochondrial potential fluorescence, higher = more signal.
Assay [9] is described as follows: JC-1 mitochondrial signal, unstimulated MM1S myeloma – cell-based, JC-1 fluorescence, 24 h, 100 nL compound, profiling panel (AID 1170). Note: test concentration not given here. The following applies: MM1S mitochondrial potential, higher = more signal.
A short description of assay [10]: resazurin metabolic signal in A549 cells – cell-based, resazurin fluorescence, 24 h, PK04 Diversity Set, profiling panel (AID 1171). Note: test concentration not given here. The following applies: A549 viability, higher = more signal, called active from +8 up or from −8 down.
A short description of assay [11]: resazurin metabolic signal in HepG2 cells – cell-based, resazurin fluorescence, 24 h, PK04 Diversity Set, profiling panel (AID 1172). Note: test concentration not given here. As to conditions: HepG2 viability, higher = more signal. A general note: Resazurin is reduced to fluorescent resorufin, in cell work by metabolically active cells.
Assay [12] can be described thus: budding yeast growth changes without added modifier – OD600, strain BY4716, 24 h, basal condition, primary screen (AID 1173). As to conditions: S. cerevisiae BY4716 growth, OD600, 24 h; higher = more signal, called active from +8 up or from −8 down.
A short description of assay [13]: viability profiling in MM1S myeloma cells – cell-based, resazurin fluorescence, basal, 24 h, PK04 Diversity Set, profiling panel (AID 1174). Note: test concentration not given here. The following applies: higher = more signal, called active from +8 up or from −8 down.
Assay [14] has as its target Dihydroorotate dehydrogenase (quinone), mitochondrial (Plasmodium falciparum (isolate 3D7)) (UniProt Q08210). Put plainly: inhibition of P. falciparum DHODH – biochemical, C-terminal His tag, absorbance 600 nm, primary screen (AID 1175).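 Note: recombinant parasite enzyme with a five histidine tag at its C terminus; test concentration not given here.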 As to conditions: PfDHODH enzyme, DCIP absorbance 600 nm; higher = more signal, called active from +8 up or from −8 down.
Assay [15] can be described thus: inhibition of PAO1 biofilm formation – strain PAO1, LB-PBS medium, absorbance 600 nm, primary screen (AID 1176). Note: test concentration not given here. As to conditions: P. aeruginosa PAO1 growth/biofilm, A600, 12 h; higher = more signal.
Assay [16] in a line: growth modulation of vineyard yeast isolate – strain RM11-1a, OD600, basal, 24 h, primary screen (AID 1177).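 Note: cultures grown under basal conditions with no added stressor; test concentration not given here.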 The following applies: S. cerevisiae RM11-1a growth, OD600, 24 h; higher = more signal, called active from +8 up or from −8 down.
The nature of assay [17]: growth of efflux-deficient E. coli DRC39 – strain DRC39, OD650, 24 h, E. coli filamentation inducers, primary screen (AID 1178).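 Note: growth measured as culture turbidity by optical density at 650 nm; test concentration not given here.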 As to conditions: E. coli DRC39 acrAB, higher = more signal, called active from +8 up or from −8 down.
Assay [18] in a line: growth of efflux-deficient E. coli DRC39 – strain DRC39, OD650, 48 h, E. coli filamentation inducers, primary screen (AID 1179).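 Note: screen aims at cell division blockers that make cells filament.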 The following applies: E. coli DRC39 delta-acrAB growth, higher = more signal, called active from +8 up or from −8 down.
A short description of assay [19]: viability profiling in RPMI8226 myeloma cells – cell-based, resazurin fluorescence, basal, 24 h, PK04 Diversity Set, profiling panel (AID 1180).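 Note: RPMI8826 multiple myeloma cell line at 5000 cells per well; test concentration not given here.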 As to conditions: higher = more signal.
Assay [20] addresses E3 ubiquitin-protein ligase XIAP (Homo sapiens) (UniProt P98170). Put plainly: small molecules binding XIAP protein – biophysical, small-molecule microarray, fluorescence 635 nm, primary screen (AID 1181).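 Note: score merges 667 nm emission and signal to noise over triplicate slides.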 As to conditions: higher = more signal.

Several values for one entry are separate records, joined by “and”; a condition that tells them apart may be missing. Equal entries are not always repeated. Activity calls are given as the source filed them. Unless noted, the rule behind the calls is not given here.

Dihydroorotate dehydrogenase (quinone), mitochondrial (Plasmodium falciparum (isolate 3D7)), sequence (Q08210 whole entry, looked up): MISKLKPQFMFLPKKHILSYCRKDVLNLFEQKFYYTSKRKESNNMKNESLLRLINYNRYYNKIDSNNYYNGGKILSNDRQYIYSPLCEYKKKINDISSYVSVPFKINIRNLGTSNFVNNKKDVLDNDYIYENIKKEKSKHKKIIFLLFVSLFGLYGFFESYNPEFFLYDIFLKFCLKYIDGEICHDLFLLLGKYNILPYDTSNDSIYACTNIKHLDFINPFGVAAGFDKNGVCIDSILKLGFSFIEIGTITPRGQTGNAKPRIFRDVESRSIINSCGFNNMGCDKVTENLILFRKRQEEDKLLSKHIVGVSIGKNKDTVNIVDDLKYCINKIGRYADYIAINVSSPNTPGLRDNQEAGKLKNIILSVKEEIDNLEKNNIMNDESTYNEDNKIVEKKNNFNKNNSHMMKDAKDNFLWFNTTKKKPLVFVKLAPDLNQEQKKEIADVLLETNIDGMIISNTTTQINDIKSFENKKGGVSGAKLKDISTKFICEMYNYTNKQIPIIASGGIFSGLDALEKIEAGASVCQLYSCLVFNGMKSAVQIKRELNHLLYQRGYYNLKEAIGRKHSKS
E3 ubiquitin-protein ligase XIAP (Homo sapiens), sequence (P98170 whole entry, looked up): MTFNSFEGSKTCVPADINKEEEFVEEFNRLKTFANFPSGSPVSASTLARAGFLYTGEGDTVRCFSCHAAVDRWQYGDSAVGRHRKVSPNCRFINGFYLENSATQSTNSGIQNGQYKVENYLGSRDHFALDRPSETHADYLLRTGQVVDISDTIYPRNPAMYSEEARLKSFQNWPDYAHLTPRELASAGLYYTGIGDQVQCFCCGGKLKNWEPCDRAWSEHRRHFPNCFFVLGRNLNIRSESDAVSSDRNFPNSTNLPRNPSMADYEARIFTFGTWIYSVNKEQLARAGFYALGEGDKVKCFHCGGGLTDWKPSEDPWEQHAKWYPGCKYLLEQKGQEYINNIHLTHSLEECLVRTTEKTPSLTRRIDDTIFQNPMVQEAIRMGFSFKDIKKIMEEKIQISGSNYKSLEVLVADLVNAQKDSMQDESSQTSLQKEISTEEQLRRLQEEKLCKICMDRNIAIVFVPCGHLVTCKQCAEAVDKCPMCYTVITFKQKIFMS

As to `C=CCN(Cc1ccccc1)C(=O)C1N(c2ccc(CCO)cc2)C(=O)C2C(C(=O)O)C3C=CC21O3` (stereo not given), the z-score in assay [1] was 0.14 and -0.777; in assay [2] it was 0.103 and 0.408; in assay [3] it was -0.0042 and -0.474; in [4], 0.298 and 1.04; in assay [5], -0.6 and -0.438; in [6], 0.0701 and -0.213. Besides, the z-score is 0.543 (inactive) and 0.024 (inactive) in [7]; -0.79 and 0.726 in [8]; 1.09 and 0.0787 in assay [9]; -1.06 (inactive) and -0.459 (inactive) in assay [10]; -1.09 and -0.194 in assay [11]; -0.627 (inactive) and -0.3 (inactive) in assay [12]. The z-score in assay [13] is -0.724 (inactive) and -1.11 (inactive); in assay [15], 0.0279 (inactive) and 0.345 (inactive); in assay [16], 0.345 (inactive) and -0.744 (inactive); in [17], 0.522 (inactive) and 0.134 (inactive); in assay [18], 0.0943 (inactive) and -0.178 (inactive); in assay [19], -0.821 and -0.623. In addition, the composite z-score was 0.79 (inactive) and 0.0901 (inactive) in [14]; -0.0629 and -0.365 in assay [20].

Take `Cc1ccc(S(=O)(=O)N[C@H]2COC(=O)[C@@H](C)COC(=O)[C@H](C)NC(=O)CC=C[C@H]2C)cc1`: the z-score is 0.437 in [1]; 0.0608 in [2]; -0.107 in assay [3]; 0.143 in assay [4]; 0.0608 in assay [5]; 0.125 in [6]. The z-score is 0.198 (inactive) in assay [7]; -0.137 in assay [8]; 0.894 in assay [9]; 1.57 (inactive) in [10]; 0.949 in [11]; -0.878 (inactive) in assay [12]. The z-score in assay [13] is 0.799 (inactive); in assay [15], -0.814 (inactive); in [16] it was -0.233 (inactive); in assay [17], 0.45 (inactive); in assay [18], -0.166 (inactive); in assay [19], 1.23. Besides, the composite z-score is -0.0791 (inactive) in assay [14] and -0.43 in assay [20].

As for `C=CCN(CCCC)C(=O)C1N(CCOCCO)C(=O)C2C(C(=O)O)C3C=CC21O3` (stereo not given), the z-score is -0.397 and -0.276 in assay [1]; 0.28 and -0.404 in [2]; -1.2 and -1.42 in [3]; 0.929 and 0.966 in [4]; -0.234 and 0.295 in assay [5]; -0.419 and -0.964 in assay [6]. For the same compound, the z-score in assay [7] is -0.309 (inactive) and -0.776 (inactive); in [8], 0.563 and 0.0271; in [9], 0.0912 and -0.0623; in assay [10], -0.169 (inactive) and -0.593 (inactive); in assay [11], -0.171 and -0.143; in assay [12], 0.492 (inactive) and 1.27 (inactive). Besides, the z-score is -0.451 (inactive) and -0.748 (inactive) in [13]; 0.413 (inactive) and 0.261 (inactive) in assay [15]; -0.119 (inactive) and 0.178 (inactive) in [16]; 0.127 (inactive) and -0.229 (inactive) in assay [17]; -0.11 (inactive) and -0.406 (inactive) in assay [18]; -0.472 and -0.68 in [19]. In addition, the composite z-score in [14] was 0.457 (inactive) and 0.856 (inactive); in assay [20], 0.0258 and -0.304.

Take `C=CCN(C(=O)C(c1cccs1)N(C(=O)/C=C\C(=O)O)c1c(Cl)cccc1CO)c1ccc(OC)cc1` (stereo not given): the z-score in assay [1] is 1.15 and 1.21; in assay [2], 0.111 and 0.112; in [3] it was 0.24 and 0.365; in [4], 1.51 and -0.996; in assay [5], 0.844 and 0.57; in assay [6], 0.601 and -1.19. In addition, the z-score in [7] is 0.418 (inactive) and 0.623 (inactive); in assay [8], -0.74 and -0.0886; in assay [9], 1.4 and -0.173; in assay [10], 0.747 (inactive) and -0.246 (inactive); in [11], 0.154 and -2.56; in assay [12], -2.07 (inactive) and -1.37 (inactive). Moreover, the z-score in assay [13] was 1.02 (inactive) and -0.0953 (inactive); in assay [15], -0.18 (inactive); in assay [16], -0.736 (inactive) and 0.0288 (inactive); in [17], 0.976 (inactive) and 0.515 (inactive); in [18] it was 1.11 (inactive) and 0.57 (inactive); in [19], 0.509 and -0.0282. Also, the composite z-score is -5.76 (inactive) and -2.28 (inactive) in [14]; 0.0264 and -0.0795 in assay [20].

On to `CN1C(=O)C2CC=C([C@H]3Oc4ccccc4S(=O)(=O)N4CCC[C@@H]34)CC2C1=O` (stereo not given in full), for which the z-score in assay [1] was -0.657 and 0.15; in [2], -0.109 and 0.323; in assay [3] it was -0.926 and -0.369; in [4] it was 0.49 and 0.288; in [5], -0.177 and -0.215; in [6] it was -0.649 and 0.00971. Besides, the z-score in assay [7] was 0.243 (inactive) and 0.347 (inactive); in assay [8], 0.439 and 0.341; in assay [9], 0.123 and -0.0296; in assay [10], 0.0976 (inactive) and -0.125 (inactive); in assay [11] it was -0.448 and 0.0011; in assay [12] it was 0.325 (inactive) and 0.478 (inactive). In addition, the z-score in [13] was -0.391 (inactive) and -0.44 (inactive); in [15], -0.0582 (inactive) and 0.0481 (inactive); in [16] it was 0.961 (inactive) and 1.32 (inactive); in [17], 0.563 (inactive) and 0.831 (inactive); in assay [18] it was 0.111 (inactive) and 0.0952 (inactive); in assay [19], -0.801 and -0.0821. The composite z-score in [14] is 0.341 (inactive) and -0.0294 (inactive); in assay [20] it was -0.245 and -0.244.

For the compound `CCN1C(=O)[C@H]2[C@H]3[C@H](O)[C@H](O)CC(=NOC[C@@H](O)COCc4ccco4)[C@@H]3CC[C@H]2C1=O`, the z-score is 0.107 and -0.737 in [1]; -0.233 and 1.1 in assay [2]; -0.417 and -0.814 in assay [3]; 0.0026 and 0.228 in [4]; -1.35 and -1.38 in assay [5]; -0.48 and -0.487 in assay [6]. The z-score in assay [7] is -0.844 (inactive) and -0.925 (inactive); in assay [8] it was 0.0424 and 0.122; in assay [9], 0.104 and 0.0266; in [10] it was -0.767 (inactive) and -1.14 (inactive); in [11] it was -0.113 and -1.03; in assay [12], 1.31 (inactive) and 0.252 (inactive). Moreover, the z-score in [13] is -0.413 (inactive) and -0.696 (inactive); in [15], -0.601 (inactive) and -0.385 (inactive); in assay [16] it was 0.567 (inactive) and 0.24 (inactive); in assay [17], -0.357 (inactive) and -1.05 (inactive); in [18] it was -0.463 (inactive) and -0.657 (inactive); in assay [19], -0.575 and -0.287. For the same compound, the composite z-score in assay [14] is 0.489 (inactive) and 0.529 (inactive); in [20], -0.0666 and -0.121.

(Values after PubChem BioAssay.)
